This is part of a sample that, as a whole, favours compounds with a hit. Of some 83,000 tested, about 20% had one in any assay.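 Percent growth is the endpoint: 0 to 100 indicates growth inhibition (40 means 60% inhibition), 0 means no net growth, and negative values indicate cell death.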 Unmarked numbers belong to inactive results. Calls of active or inactive are those of the source. Rule for the calls: active = growth percent below 10; inactive = the rest.

Common to all, as to test: NCI-60 one-dose screen, 48 h (100 = growth as untreated, 0 = no growth, -100 = all killed)
Holding throughout (settings): 10 µM unless noted

In assay [1] the test system is HCT-15 colon.
For assay [2], the system named is HT29 colon.
Assay [3] concerns SNB-75 CNS.
Assay [4] deals with SNB-19 CNS.
The subject of assay [5] is U251 CNS.
Assay [6] deals with PC-3 prostate.
Assay [7] deals with SK-MEL-5 melanoma.
Assay [8] deals with UACC-62 melanoma.
Assay [9] relates to LOX IMVI melanoma.
In assay [10] the test system is SK-MEL-28 melanoma.
The test system of assay [11] is SK-MEL-2 melanoma.
Assay [12] concerns EKVX NSCLC.
In assay [13] the test system is SN12C renal.
Assay [14] has as its system UO-31 renal.
Assay [15] concerns TK-10 renal.
The subject of assay [16] is ACHN renal.
Assay [17] relates to CAKI-1 renal.
Assay [18] has as its system A498 renal.
Assay [19] deals with CCRF-CEM leukemia.
Assay [20] concerns MOLT-4 leukemia.

For `Nc1c(-c2nc3ccc(Br)cc3c(=O)[nH]2)nnn1-c1ccccc1`, the growth was 79% in [1]; 58.8% in [2]; 79.5% in [3]; 70.6% in assay [4]; 38.6% in [5]; 73.4% in assay [6]. The growth in assay [7] is 102%; in assay [8], 93.9%; in [9] it was 80.4%; in assay [10] it was 96.2%; in [11] it was 94.6%; in assay [12], 101%. For the same compound, the growth in assay [13] is 95.5%; in assay [14], 106%; in assay [15] it was 84.3%; in assay [16], 71.6%; in assay [17], 103%; in [18] it was 87.4%. Also, the growth in [19] was 93.3%; in [20] it was 85.1%.

As to `CC(=O)Nc1ccc(C(=O)/C=C/c2ccccc2)cc1`, the growth in assay [1] is 77.3%; in assay [2], 44.6%; in assay [3], 75.9%; in [4] it was 80.5%; in assay [5], 76.3%; in assay [6], 84.3%. Also, the growth in assay [7] was 91.5%; in assay [8], 90%; in assay [9], 61.8%; in assay [10] it was 93.4%; in assay [11], 78.2%; in assay [12] it was 95.2%. Further, the growth was 77.2% in [13]; 51.8% in assay [14]; 82.1% in [15]; 94.6% in assay [16]; 88.2% in [17]; 74% in assay [18]. For the same compound, the growth in assay [19] is 95.1%; in [20], 81.6%.

On to `Cn1ccc(Cc2cnc(N)s2)n1`, for which the growth in assay [1] was 104%; in [2], 97.5%; in [3], 93.3%; in assay [4] it was 98.9%; in assay [5], 97.5%; in assay [6] it was 98.8%. Besides, the growth was 101% in assay [7]; 100% in assay [8]; 103% in [9]; 106% in [10]; 97.4% in assay [11]; 106% in assay [12]. Moreover, the growth is 104% in assay [13]; 86.2% in [14]; 88.7% in [15]; 99.8% in assay [16]; 93.6% in assay [17]; 94.2% in assay [18]. The figures for the growth in assay [19] and in [20] were 100% and 93.3%, respectively.

In the case of `CCCCCCCC/C=C/CCCCCCCC1=NCC[N+]1(CCO)CCO`, the growth in assay [1] is 80.6%; in assay [2], 13%; in assay [3] it was 63.2%; in [4], 73.7%; in assay [5] it was 36.1%; in assay [6], 31.9%. Further, the growth in assay [7] is 77.9%; in assay [8], 69.4%; in [9] it was 52%; in [10], 96.3%; in assay [11] it was 102%; in assay [12], 76.4%. The growth was 76% in assay [13]; 65.4% in assay [14]; 41.2% in [15]; 82.2% in assay [16]; 52.5% in assay [17]; 73.4% in assay [18]. The results for the growth in assay [19] and in assay [20] were 31.4% and 41.7%, respectively.

In the case of `CSc1nc2sc3cc(Cl)ccc3n2c(=N)c1C#N`, the growth in assay [1] was 94.7%; in assay [2] it was 33%; in assay [3] it was 26%; in assay [4], 81.8%; in [5], 89.4%; in assay [6] it was 66.4%. The growth in assay [7] is 45.2%; in [8], 59.4%; in assay [9], 86.8%; in [10], 41.9%; in assay [11] it was 87.3%; in assay [12], 81.9%. Besides, the growth in assay [13] was 89.5%; in [14] it was 75.2%; in [15], 83.8%; in [16] it was 78.9%; in assay [17], 69.9%; in assay [18], 98%. The growth in assay [19] is 88.6%; in assay [20], 15.7%.

Regarding `COc1cc(/C=C/C(=O)c2cccc(-n3cc(-c4ccccc4)[nH]c3=O)c2)cc(OC)c1OC`, the growth is 0.0594% (active) in assay [1]; -72% (active) in [2]; 34.2% in [3]; 20.2% in [4]; -78.6% (active) in assay [5]; 7.64% (active) in assay [6]. Moreover, the growth in assay [7] is -90.1% (active); in assay [8] it was -86.3% (active); in assay [9], -85.2% (active); in assay [10], -48.4% (active); in assay [11], -64.5% (active); in [12], 17%. For the same compound, the growth in assay [13] is 10.4%; in [14], -45.2% (active); in [15] it was -5.4% (active); in [16], -64.9% (active); in [17] it was 12.2%; in assay [18], 33.2%. Besides, the growth in [19] is 3.61% (active); in assay [20], -12.6% (active).

`CC(C)c1ccc(C(=O)OC(=O)c2ccc(C(C)C)cc2)cc1`: the growth is 95.1% in assay [1]; 112% in assay [2]; 88.6% in assay [3]; 107% in assay [4]; 91.2% in assay [5]; 86.8% in assay [6]. Besides, the growth in [7] was 116%; in assay [8], 99.4%; in assay [9] it was 91.5%; in [10], 115%; in [11], 92.4%; in assay [12], 99.7%. Besides, the growth in assay [13] was 98.7%; in assay [14], 83.9%; in [15] it was 98.2%; in [16] it was 96%; in assay [17], 67.7%; in assay [18] it was 92.1%. Moreover, the figures for the growth in assay [19] and in assay [20] were 66.8% and 66.2%, respectively.

On to `Cc1ccc(/C(=N\N=C(N)N)c2ccccc2)cc1`, for which the growth was -4.22% (active) in assay [1]; 3.12% (active) in assay [2]; 28.5% in assay [3]; 9.71% (active) in assay [4]; 12.7% in [5]; 14.1% in [6]. Besides, the growth was -13.4% (active) in assay [7]; 20.7% in [8]; 28.3% in assay [9]; 64.4% in assay [10]; 71.3% in assay [11]; 34.3% in assay [12]. The growth is 26.9% in assay [13]; 24.8% in [14]; 42.2% in assay [15]; 20.4% in assay [16]; 41.2% in assay [17]; 20.1% in [18]. For the same compound, the growth was 14% in [19] and 13.3% in [20].

In the case of `Cc1ccc(S(=O)(=O)Nc2sccc2-c2nc(-c3ccccc3)no2)cc1`, the growth was 97.9% in [1]; 100% in [2]; 84.4% in assay [3]; 94.4% in assay [4]; 93.9% in assay [5]; 86.4% in [6]. In addition, the growth in assay [7] is 98.6%; in [8] it was 79.1%; in assay [9], 91%; in assay [10] it was 92.9%; in [11] it was 91.6%; in assay [12], 94.2%. For the same compound, the growth was 95.1% in [13]; 70.4% in [14]; 103% in assay [15]; 89.9% in assay [16]; 81.3% in [17]; 96.3% in [18]. Also, the growth was 92.1% in assay [19] and 98% in assay [20].

With `COc1ccc(-c2nc3ccccn3c2/C=C/C(=O)c2cc(OC)c(OC)c(OC)c2)cc1`, the growth is 50.4% in assay [1]; 45.2% in [2]; 44.3% in assay [3]; 72.4% in assay [4]; 36% in assay [5]; 56.2% in assay [6]. Further, the growth was 26.9% in assay [7]; 45.2% in assay [8]; 44.2% in assay [9]; 41.1% in assay [10]; 52.6% in [11]; 90.4% in assay [12]. For the same compound, the growth is 54.8% in [13]; 42.9% in [14]; 73.6% in assay [15]; 43.1% in assay [16]; 59.1% in [17]; 55% in [18]. For the same compound, the growth in assay [20] was 61.6%.

Consider `COc1cc(C(=O)/C=C/c2c(-c3ccc(F)cc3)nc3ncccn23)cc(OC)c1OC`, for which the growth was 43.5% in assay [1]; 38.2% in [2]; 59.2% in assay [3]; 88.2% in assay [4]; 48.2% in assay [5]; 47% in assay [6]. In addition, the growth in assay [7] is 30.5%; in assay [8], 52.2%; in assay [9], 36.4%; in assay [10], 49.2%; in [11] it was 30.1%; in assay [12] it was 52.3%. Also, the growth in [13] was 60.8%; in assay [14], 35.7%; in assay [15] it was 78.2%; in assay [16] it was 47%; in [17], 16.2%; in [18], 69.9%. In addition, the growth was 18.9% in [19] and 50.7% in assay [20].

`Cn1cc(Nc2nccc(-c3ccc(N4CCCC4)c(C#N)c3)n2)cn1`: the growth in [1] was 21.3%; in assay [2] it was 20.3%; in [3], 24.5%; in [4], 62.3%; in [5], 35.8%; in assay [6] it was 43%. Moreover, the growth in [7] is 38.8%; in [8], 28.8%; in assay [9], 32.6%; in assay [10] it was 64%; in assay [11] it was 3.95% (active); in assay [12] it was 57%. In addition, the growth in assay [13] was 44.9%; in assay [14], 31.9%; in assay [15], 40.7%; in assay [16], 26.7%; in [17], 16.7%; in assay [18], 48%. In addition, the growth was 34% in [19] and 17.2% in assay [20].

Regarding `CCCCNC(=O)c1cc(NCc2cc(O)ccc2O)ccc1O`, the growth was 84.6% in assay [1]; 80.8% in assay [2]; 66.6% in [3]; 106% in [4]; 98.6% in [5]; 74.4% in assay [6]. Besides, the growth is 98.4% in [7]; 93.8% in assay [8]; 91.3% in assay [9]; 105% in assay [10]; 93.6% in assay [11]; 95% in assay [12]. Also, the growth in assay [13] was 89.7%; in [14], 57%; in [15], 101%; in assay [16], 89.4%; in assay [17] it was 87.3%; in assay [18], 88.9%. Further, the growth was 8.3% (active) in assay [19] and 61.5% in [20].

For the origin of these results see PubChem BioAssay (NCI).
